Reference: the supplement of paper PMC9694430

Tests used:
Assay in all cases: thermal shift delta Tm vs DMSO control; higher = stronger stabilization (binding)
Settings in all cases: 12.5 µM; protein concentration 2 µM
[1] = tested on: LOC_OS02G45750-cb003
Procedure, shortened: (§1)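 Compounds dissolved in DMSO were added to purified rice kinase domain constructs, which had been expressed in E. coli, for differential scanning fluorimetry. Each well held 19.5 μl of 2 μM kinase in 100 mM potassium phosphate pH 7.5, 150 mM NaCl, 10% glycerol and 5 × SYPRO Orange. Fluorescence was followed from 25°C to 95°C at a rate of 0.05°C/s. Shifts in Boltzmann-fitted melting temperature are triplicate means relative to DMSO-only protein.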

[2] = tested on: LOC_OS02G54510-cb004
Procedure, shortened: as §1

[3] = tested on: LOC_OS03G04050-cb001
Procedure, shortened: as §1

[4] = tested on: LOC_OS03G12390-cb001
Procedure, shortened: as §1

[5] = tested on: LOC_OS03G27990-cb004
Procedure, shortened: as §1

[6] = tested on: LOC_OS03G50450-cb001
Procedure, shortened: as §1

[7] = tested on: LOC_OS03G50810-cb003
Procedure, shortened: as §1

[8] = tested on: LOC_OS04G35114-cb001
Procedure, shortened: as §1

[9] = tested on: T1, LOC_OS04G38480-cb003
T1 sequence (whole entry): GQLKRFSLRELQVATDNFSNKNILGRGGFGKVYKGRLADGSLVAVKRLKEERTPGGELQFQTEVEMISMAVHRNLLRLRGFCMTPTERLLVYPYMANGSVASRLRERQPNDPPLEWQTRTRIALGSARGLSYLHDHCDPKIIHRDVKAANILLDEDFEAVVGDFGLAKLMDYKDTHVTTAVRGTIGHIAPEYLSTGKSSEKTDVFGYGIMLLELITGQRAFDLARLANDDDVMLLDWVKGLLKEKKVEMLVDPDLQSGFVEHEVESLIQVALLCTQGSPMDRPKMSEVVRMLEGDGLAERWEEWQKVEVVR
Procedure, shortened: as §1

[10] = tested on: T2, LOC_OS04G41100-cb001
T2 sequence (whole entry): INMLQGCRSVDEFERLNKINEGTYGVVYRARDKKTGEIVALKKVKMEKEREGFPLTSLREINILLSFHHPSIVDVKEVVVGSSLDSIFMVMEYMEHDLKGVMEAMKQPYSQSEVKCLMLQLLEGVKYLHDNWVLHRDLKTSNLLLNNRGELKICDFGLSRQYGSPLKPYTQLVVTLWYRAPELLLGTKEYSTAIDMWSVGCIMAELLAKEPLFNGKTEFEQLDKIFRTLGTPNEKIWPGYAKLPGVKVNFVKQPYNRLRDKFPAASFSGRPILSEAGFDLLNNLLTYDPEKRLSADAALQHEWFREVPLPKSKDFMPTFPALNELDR
Procedure, shortened: as §1

[11] = tested on: LOC_OS04G57630-cb004
Procedure, shortened: as §1

[12] = tested on: LOC_OS05G07850-cb002
Procedure, shortened: as §1

[13] = tested on: LOC_OS05G16824-cb004
Procedure, shortened: as §1

[14] = tested on: LOC_OS05G28520-cb001
Procedure, shortened: as §1

[15] = tested on: LOC_OS05G30820-cb001
Procedure, shortened: as §1

[16] = tested on: LOC_OS05G43570-cb004
Procedure, shortened: as §1

[17] = tested on: LOC_OS06G16330-cb003
Procedure, shortened: as §1

[18] = tested on: T3, LOC_OS06G22820-cb001
T3 sequence (whole entry): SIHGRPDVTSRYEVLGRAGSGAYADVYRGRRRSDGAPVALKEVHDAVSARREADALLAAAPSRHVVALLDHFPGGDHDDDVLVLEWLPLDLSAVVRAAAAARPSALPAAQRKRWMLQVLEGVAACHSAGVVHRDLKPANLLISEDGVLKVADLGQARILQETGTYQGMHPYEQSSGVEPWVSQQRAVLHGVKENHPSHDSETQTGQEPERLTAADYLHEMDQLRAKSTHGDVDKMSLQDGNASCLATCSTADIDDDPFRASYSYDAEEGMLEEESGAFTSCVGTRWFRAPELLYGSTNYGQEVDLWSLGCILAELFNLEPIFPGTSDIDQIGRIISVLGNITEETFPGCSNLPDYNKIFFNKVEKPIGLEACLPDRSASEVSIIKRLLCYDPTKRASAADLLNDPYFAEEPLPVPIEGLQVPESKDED
Procedure, shortened: as §1

[19] = tested on: LOC_OS07G06570-cb004
Procedure, shortened: as §1

[20] = tested on: LOC_OS07G07230-cb001
Procedure, shortened: as §1

Sequence of LOC_OS06G16330-cb003 (as listed by the source): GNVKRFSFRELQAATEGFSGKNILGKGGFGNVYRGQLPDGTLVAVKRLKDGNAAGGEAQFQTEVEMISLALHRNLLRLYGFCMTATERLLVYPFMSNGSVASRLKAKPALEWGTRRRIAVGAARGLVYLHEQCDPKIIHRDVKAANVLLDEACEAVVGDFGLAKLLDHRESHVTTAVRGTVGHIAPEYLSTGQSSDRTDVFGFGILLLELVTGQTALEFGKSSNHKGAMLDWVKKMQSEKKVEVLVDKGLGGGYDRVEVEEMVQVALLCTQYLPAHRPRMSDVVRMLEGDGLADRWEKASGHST

SMILES	thermal shift delta Tm [1]	thermal shift delta Tm [2]	thermal shift delta Tm [3]	thermal shift delta Tm [4]	thermal shift delta Tm [5]	thermal shift delta Tm [6]	thermal shift delta Tm [7]	thermal shift delta Tm [8]	thermal shift delta Tm [9]	thermal shift delta Tm [10]	thermal shift delta Tm [11]	thermal shift delta Tm [12]	thermal shift delta Tm [13]	thermal shift delta Tm [14]	thermal shift delta Tm [15]	thermal shift delta Tm [16]	thermal shift delta Tm [17]	thermal shift delta Tm [18]	thermal shift delta Tm [19]	thermal shift delta Tm [20]
CC(C)(O)CNc1ncc(-c2ccnc(Nc3ccnc(Cl)c3)n2)c(CC2CC2)n1	2.85 °C	0.6 °C	0.19 °C	-0.18 °C	0.11 °C	0.3 °C	0.65 °C	3.2 °C	1.45 °C	0.65 °C	0.07 °C	7.44 °C	0.09 °C	0.75 °C	0.41 °C	0.5 °C	4.77 °C	0.62 °C	0.78 °C	0.71 °C
C=CC(=O)Nc1ccc2ncnc(Nc3cccc(Br)c3)c2c1	0.51 °C	0.24 °C	0.68 °C	-0.11 °C	0.2 °C	0.37 °C	0.27 °C	0.79 °C	0.18 °C	0.35 °C	0.39 °C	0.86 °C	-2.41 °C	-0.05 °C	0.56 °C	0.31 °C	-0.95 °C	0.64 °C	0.91 °C	0.32 °C
CSc1cccc(Nc2ncc3cc(-c4c(Cl)cccc4Cl)c(=O)n(C)c3n2)c1	1.81 °C	1.36 °C	0.46 °C	0.1 °C	0.26 °C	0.49 °C	0.58 °C	2.51 °C	1.67 °C	0.59 °C	0.15 °C	5.12 °C	1.03 °C	0.64 °C	0.34 °C	0.27 °C	0.34 °C	0.59 °C	0.45 °C	0.66 °C
CC(=O)c1c(C)c2cnc(Nc3ccc(N4CCNCC4)cn3)nc2n(C2CCCC2)c1=O	6.05 °C	0.3 °C	0.22 °C	5.44 °C	2.08 °C	0.53 °C	2.97 °C	3.19 °C	1.9 °C	1.04 °C	0.52 °C	5.93 °C	5.52 °C	0.05 °C	0.23 °C	0.31 °C	4.77 °C	-0.1 °C	0.7 °C	0.73 °C
Cc1cc2c(F)c(Oc3ncnn4cc(OC[C@@H](C)O)c(C)c34)ccc2[nH]1	1.84 °C	-0.24 °C	0.46 °C	-0.04 °C	1.01 °C	0.21 °C	0.22 °C	5.26 °C	1.05 °C	0.62 °C	0.32 °C	2.97 °C	-0.74 °C	0.85 °C	0.47 °C	-0.02 °C	0.19 °C	0.53 °C	0.51 °C	0.51 °C
